HepG2 tox – HepG2 cytotoxicity, counter-screen for TGF-b inhibitors. 0.76% of 410,000 active. Potency, µM (titrated, usually from 46.1 µM), for the others: at the top dose activity change, negative = cytotoxicity, usual class: cytotoxic. HepG2 CAGA-GFP viability, ATP luminescence, 18 h. AID 588856; also: potency is read from the fitted curve at half-maximal effect
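HepG2 CAGA-GFP cells (1000/well, DMEM with 1% FBS) received compound, then TGF-beta at 500 pg/mL final, and were incubated 18 hours at 37 degrees C. Viability was read by CellTiter-Glo luminescence. Media-only wells were set as complete cell-killing and DMSO as no toxicity.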
TDP1 cell CPT – growth inhibition of DT40 Tdp1-/-;hTDP1 cells with camptothecin (screen for TDP1 inhibitors) | 12% of 420,000 active | AID 686979 | Potency, µM (top dose mostly 46.2 µM), inactives show at the top dose activity change, negative = growth inhibition, most hits filed as inhibitors | chicken DT40 Tdp1-/-;hTDP1 cells + 20 nM CPT, ATP luminescence, 48 h; also: potency is read from the fitted curve at half-maximal effect; % is scaled to controls: 0 for no effect and ±100 for the full control effect; nearly all actives have a fitted effect of over 55% in size
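Cell growth measured by CellTiter-Glo luminescence after a minimum 48 h, 37 C compound exposure with 20 nM CPT in Tdp1-knockout DT40 cells stably expressing hTDP1, seeded 400/well; qHTS titration format.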
IL1B secr inh – inflammasome signaling inhibition, IL-1 beta readout; THP-1 LPS/ATP IL-1B secretion, AlphaLISA, 16 h; hits give low values; 4.7% of 360,000 active; activity change, % at 57.5 µM; in the data active = activity change below about -50%; inconclusive = mostly about -30% to -49%; also: % is scaled to controls: 0 for no effect and ±100 for the full control effect
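THP-1 cells pretreated 1 hr with compounds (up to 57.5 uM final), then stimulated with LPS (250 ng/mL final) plus ATP (1.25 mM final); secreted IL-1B measured by AlphaLISA after 16 hr, decreased signal indicating inhibition.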
S-ASM inh – blocks human secretory acid sphingomyelinase. placental ASM, HMU-PC fluorogenic substrate, 60 min. AID 504937. 0.006% of 340,000 active. P17405. Potency, µM (doses to about 57.5 µM), for the others: top-dose activity change, negative = inhibition, usual class: inhibitors; also: potency is read from the fitted curve at half-maximal effect
Target sequence (P17405 47-631 limits assumed): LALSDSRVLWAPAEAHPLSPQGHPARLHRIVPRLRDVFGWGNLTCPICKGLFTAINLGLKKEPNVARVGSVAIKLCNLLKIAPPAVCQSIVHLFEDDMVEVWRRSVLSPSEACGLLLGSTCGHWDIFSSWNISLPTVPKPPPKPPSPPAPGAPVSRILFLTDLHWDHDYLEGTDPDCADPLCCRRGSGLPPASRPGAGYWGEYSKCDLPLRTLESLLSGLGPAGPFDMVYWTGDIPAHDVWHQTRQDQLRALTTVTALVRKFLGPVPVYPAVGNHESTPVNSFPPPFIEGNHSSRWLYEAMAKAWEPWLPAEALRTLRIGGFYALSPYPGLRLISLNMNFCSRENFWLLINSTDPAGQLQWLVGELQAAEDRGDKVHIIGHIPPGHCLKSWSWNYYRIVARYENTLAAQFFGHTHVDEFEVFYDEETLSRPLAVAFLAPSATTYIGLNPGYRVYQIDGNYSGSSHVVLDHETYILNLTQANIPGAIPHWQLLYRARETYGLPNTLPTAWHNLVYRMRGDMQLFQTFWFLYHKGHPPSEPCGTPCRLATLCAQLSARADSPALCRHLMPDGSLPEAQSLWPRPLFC
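HMU-PC0 cleavage (9 uM final) by human placental ASM, 60 min at 37 °C following 10 min compound exposure at RT; stopped at pH 10, fluorescence Ex 386/Em 447 nm.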
TDP1 cell noCPT – qHTS for Inhibitors of human tyrosyl-DNA phosphodiesterase 1 (TDP1): qHTS in cells in absence of CPT. Potency, µM (series often up to 46.2 µM), for inactives: at the highest dose activity change, negative = growth inhibition, hits mostly inhibitors. DT40 Tdp1-/- hTDP1 cells, no CPT, ATP luminescence, 48 h. 15% of 420,000 active. AID 686978, 2013; also: potency is read from the fitted curve at half-maximal effect; % is scaled to controls: 0 for no effect and ±100 for the full control effect; nearly all actives have a fitted effect of over 55% in size
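Compound effects on proliferation are scored in DT40 Tdp1-/-;hTDP1 cells in the absence of CPT. ATP levels (CellTiter-Glo luminescence) are recorded after a ≥48 hr, 37 °C incubation.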
TGFb inhibitor – TGF-b pathway inhibition. HepG2 CAGA-GFP TGF-b/SMAD3 reporter, GFP fluorescence, 18 h; TGF-beta stimulated, 500 pg/mL final. Potency, µM (highest dose often 46.1 µM), without a hit: at the top dose activity, negative = inhibition, usual class: inhibitors. 1.2% of 410,000 active; also: potency is read from the fitted curve at half-maximal effect; % is scaled to controls: 0 for no effect and ±100 for the full control effect; nearly all actives have a fitted effect of over 65% in size
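HEPG2 CAGA-GFP, 1000 cells/well; 2 h settle, 37 C; cpd via pin tool; TGF-b 500 pg/mL final; 18 h, 37 C; GFP imaging ex488/em500-530; %Activity normalised to -TGF-b and +DMSO controls; CRC fit, curve class.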
* = called active by the depositor; i = inactive; ? = inconclusive; · = no result shown; [ ] = another dose, or the depositor's remark. Most compounds without a hit are left out; they make up all but 19% or so of the library. Unless noted, calls follow the shape of the dose curve; as a rule, active = well fitted curve in the direction sought with a large enough effect; inconclusive = small, poorly fitted or top-dose-only effect, or another doubt; inactive = no such curve, though single readings can be large; an effect the other way counts as inactive or inconclusive.

SMILES	HepG2 tox	TDP1 cell CPT	IL1B secr inh	S-ASM inh	TDP1 cell noCPT	TGFb inhibitor
COCCNc1nc(NCc2cnc(C)cn2)c2sccc2n1	1.6%	-19.4%	0.0	·	-19.5%	37.3%
OCCC1CN(Cc2cnc(-c3ccc(Cl)cc3)nc2)CCN1C1CCCC1 (stereo not given)	4.1%	23.1µM*	-73.0*	-4.5%	14.6µM*	1.1%
COc1cc(=O)n2c(c1C(=O)N(C)Cc1nccs1)CCN(Cc1ccc(F)c(F)c1)CC2	·	?	·	·	-27.2%	·
CCOc1ccc(CSC(=N)N)cc1[N+](=O)[O-]	-15.3%	23.1µM*	-96.6*	-1.6%	?	-0.5%
NC(=O)c1ccsc1NC(=O)COC(=O)Cc1ccc(F)cc1	-17.6%	-14.1%	24.6	·	?	-20.0%
CSc1nc2c(sc3ccccc32)c(=O)n1Cc1ccc(C)cc1	-2.6%	20.6µM*	·	·	16.4µM*	0.0%
Nc1nnc(SCC(=O)Nc2cccc(Cl)c2)s1	9.8%	10.6%	4.1	-0.9%	6.7%	4.4%
COC(=O)Sc1nc(N2CCOCC2)c2c(c1C#N)CC(C)(C)OC2	-0.5%	25.9µM*	-20.0	1.4%	?	-22.3%
COc1ccccc1CCNC(=O)CCn1c(=O)c2cccn2c2ccc(F)cc21	0.2%	23.1µM*	-9.1	-0.7%	11.6µM*	10.2%
CCOC(=O)C(=O)Cc1cccnn1	5.2%	4.1%	8.2	2.0%	-0.8%	-8.6%
O=S(=O)(Nc1nc2ccccc2nc1Nc1ccc(N2CCOCC2)cc1)c1cc(Cl)ccc1Cl	0.3%	?	31.8	-3.7%	13µM*	1.6%
COc1ccc(NS(=O)(=O)c2ccc(S(=O)(=O)N3CCOCC3)cc2)cc1	1.2%	?	2.8	-0.9%	16.4µM*	-0.9%
Cn1c(=O)n(C)c2cc(CNCc3ccc(C(=O)O)cc3)ccc21	-32.4%	-2.6%	·	·	-17.6%	14.7%
c1cc(-c2cc3nc(NCC4CC4)ccn3n2)ccc1OCCN1CCOCC1	-23.8%	23.1µM*	-20.9	·	23.1µM*	-11.2%
Cc1ccc(-n2nc(C)c(C3(O)C(=O)N(C(C)C)c4ccccc43)c2N)cc1 (stereo not given)	-19.5%	10.3µM*	8.1	3.0%	11.6µM*	?
CC(C)N(C(=O)CSc1nnc(C2CC2)n1C1CC1)c1ccccc1	-4.4%	2.8%	6.7	1.2%	-14.7%	-11.0%
Cc1cc(OCCOCCN(C)CCO)cc(C)c1Cl	-30.8%	?	-3.5	0.3%	?	9.6%
O=C1c2cccc3c(N4CCCCC4)ccc(c23)C(=O)N1c1ccc(O)cc1	14.8%	?	-4.3	-7.6%	23.1µM*	75.3%
CN(C)C(=O)CSc1cccc2cccnc12	7.08µM*	4.61µM*	-7.9	16.0%	4.61µM*	?
CCNC(=O)CC1SC(=Nc2ccc(Cl)cc2)N(CC)C1=O (stereo not given)	12.6µM*	?	-1.4	-1.1%	20.6µM*	?
COC(=O)Nc1ccc(S(=O)(=O)N2CCCC(C(=O)N3CCN(C)CC3)C2)cc1 (stereo not given)	4.4%	-16.5%	3.0	6.6%	3.3%	0.0%
Cc1ccc(CS(=O)(=O)c2ncc(Cl)c(C(=O)Nc3nc4ccc(F)cc4s3)n2)cc1	-39.5%	5.17µM*	·	·	2.59µM*	?
CC(C)NC(=O)N(C)C[C@H]1Oc2cc(Br)ccc2S(=O)(=O)N([C@H](C)CO)C[C@H]1C	0.5%	-26.2%	20.5	·	-6.8%	-1.9%
Cc1ccn2c(=O)c(C(=O)NC(C)c3ccccc3)c(O)nc2c1 (stereo not given)	-3.3%	?	·	·	23.1µM*	-5.5%
COc1ccc(C2/C=C\CC(NS(=O)(=O)c3ccc(C)cc3)CC(=O)N2Cc2ccccc2F)cc1 (stereo not given)	-5.0%	23.1µM*	-22.4	-17.0%	?	?
SMILES	HepG2 tox	TDP1 cell CPT	IL1B secr inh	S-ASM inh	TDP1 cell noCPT	TGFb inhibitor
COc1ccc(C(=O)n2cc(C(C)=O)c3ccccc32)cc1	10.3%	10.3µM*	-4.6	-1.8%	14.6µM*	-21.1%
Cc1nn(-c2ccc(F)cc2)c(N)c1C1(O)C(=O)Nc2ccccc21 (stereo not given)	-3.2%	3.8%	19.3	2.3%	0.7%	-9.0%
CCCS(=O)(=O)NC(=O)C1(C)CCCN(C(=O)/C=C/c2ccccc2)C1 (stereo not given)	-6.3%	5.8%	30.7	·	2.1%	-1.3%
Cc1cc(C)c2cc(C#N)c(NCCCNC(=O)c3cccnc3)nc2c1	-1.6%	?	?	·	?	2.1%
Cc1cc(-c2c(C)[nH]n(-c3ccccc3)c2=O)n[nH]1	-12.2%	2.91µM*	-2.4	2.9%	4.11µM*	-6.4%
O=C(NC(=S)Nc1sc2c(c1C(=O)O)CCCC2)c1ccccc1	-4.8%	-2.7%	24.5	-0.3%	-3.7%	6.0%
CCC1(C2CCN(C(=O)c3ccc(C)cc3C)CC2)NC(=O)N(CCc2scnc2C)C1=O (stereo not given)	·	-4.6%[9.04 µM]	·	·	-19.4%	·
COc1ccccc1NC(=O)CN1CCC(c2nc3ccc(C)cc3[nH]2)CC1	-19.9%	-7.3%	4.5	-3.4%	-4.6%	-16.5%
CCOC(=O)c1ccc(Nc2nnc(C)c3ccccc23)cc1	4.2%	-11.6%	-26.4	22.9%	16.4µM*	-21.9%
Clc1nc(CN2CCCCC2)nc2sc3c(c12)CCCC3	-38.8%	?	?	-0.6%	10.3µM*	25.1µM*
Cc1cccc(OCCSc2nc(-c3cccs3)nc3cc(=O)[nH]n23)c1	-18.7%	?	·	·	?	-1.1%
CC(=O)N1Cc2ccccc2CC1C(=O)NCc1ccccc1F (stereo not given)	15.0%	-5.3%	-3.6	1.2%	-5.3%	0.1%
COc1ccc2c(Sc3ccccc3)c(C(=O)NCCN(C)C)[nH]c2c1	-28.8%	?	·	·	?	-6.9%
CC(=O)N1CCN(c2nc3c(C)ccc(Cl)c3s2)CC1	-35.7%	-1.4%	·	·	?	5.5%

Source: PubChem (National Center for Advancing Translational Sciences (NCATS))
